Results reported in PubChem BioAssay (NCATS).
Inconclusive results are not listed. Active and inactive are the calls of the source. Calls come from the whole dose curve; as a rule, active = well fitted inhibition curve with a large enough effect; inconclusive = small, poorly fitted or top-dose-only effect; inactive = flat fitted curve, though single readings scatter.

Each compound was assayed on CRL-7250 (assay: Cytotoxic Profiling of Annotated Libraries Using Quantitative High-Throughput Screening (AID 1296008; note: nearly all actives have a fitted effect of over 60% in size)). Conditions: Five cell lines viability, CellTiter-Glo ATP luminescence, 48-72 h; max response: stronger effect = lower value.
How it was run: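 Cytotoxicity was measured as CellTiter-Glo ATP luminescence, read after 10 min at room temperature. Compound treatment of the cells lasted 48 or 72 hr at 37 degrees Celsius in a qHTS format.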
% is set by controls: 0 for no effect and ±100 for the full control effect; potency is the fitted concentration of half-maximal effect.

Row | SMILES | max response | Potency | outcome
1 | CC1(c2nc3c(C(N)=O)cccc3[nH]2)CCCN1 (stereo unspecified) | -7.72% (inactive) | – | –
2 | C#CCN(Cc1cc2c(=O)[nH]c(C)nc2cc1Br)c1ccc(C(=O)NCc2cccnc2)cc1 | – | 51.7 nM (active) | –
3 | O=C(NCc1ccc(F)cc1)C(=O)c1c[nH]c2ccccc12 | – | – | inactive
4 | OC[C@H]1O[C@@H](Oc2ccccc2)[C@H](O)[C@@H](O)[C@@H]1O | – | – | inactive
5 | CCOc1ccc(S(=O)(=O)n2c(C)nc3ccccc32)cc1 | -1.87% (inactive) | – | –
6 | c1ccc(-c2csc(N3CCOCC3)n2)cc1 | 1.19% (inactive) | – | –
7 | Cc1ccccc1C#Cc1ccc(CCC(=O)O)cc1 | -3.17% (inactive) | – | –
8 | Cc1cccc(Oc2cnc(=O)[nH]c2)c1 | – | – | inactive
9 | CC1(C)CCC[C@]2(C)[C@H]3CC(=O)O[C@]3(C)CC[C@@H]12 | -21.8% (inactive) | – | –
10 | CCOc1cc2ncc(C#N)c(Nc3ccc(F)c(Cl)c3)c2cc1NC(=O)/C=C/CN(C)C | – | 651 nM (active) | –
11 | COc1cccc(-c2cc(NCc3ccc4c(c3)OCO4)nc(N)n2)c1 | – | 920 nM (active) | –
12 | COc1cc2ncnc(Nc3cccc(O)c3)c2cc1OC | – | – | inactive
13 | CC(C)(C)C(=O)CN1C(=O)[C@H](NC(=O)Nc2cccc(C(=O)O)c2)CN(C2CCCCC2)c2ccccc21 | 1.1% (inactive) | – | –
14 | COc1cc(C(=O)OC[C@@]2(O)CO[C@@H](O[C@H]3[C@H](Oc4ccc(C(=O)O)cc4OC)O[C@H](CO)[C@@H](O)[C@@H]3O)[C@@H]2O)ccc1O | -0.15% (inactive) | – | –
15 | Nc1ncnc2c1ncn2CCNCCCCCO | – | – | inactive
16 | C=C1C(OC2OCC(O)C(O)C2O)CC2C(C)(C)C(O)CCC2(C)C1CC/C(C)=C\CO (stereo unspecified) | -6.07% (inactive) | – | –
